Measured values as given in PMC6212833.
In all, about 2,000 compounds were measured (“B-score”: median about -0.0024, highest 2% from about 4 on). This excerpt belongs to a sample that is enriched for the highest values.

Each molecule was assayed on Balamuthia mandrillaris (ATCC PRA-291) trophozoites, axenic culture (assay: primary screen, b score). Conditions: 20 µM.
Protocol: Screening of a clinically approved library of compounds, compiled by the Small Molecule Discovery Center (SMDC) at the UCSF, was completed at 20 µM in 0.2% DMSO. All 2,177 drugs in the library were stored as 10 mM stocks dissolved in 100% DMSO (Sigma-Aldrich) at −20°C. B. mandrillaris amoebae were resuspended in axenic medium and distributed into opaque 384-well plates (Corning) at a density of 3,000 amoebae per well using a BioMek NX liquid handler. Negative-control wells were treated with vehicle only (0.2% DMSO in axenic medium), and positive-control wells simulating total destruction of amoebae were seeded with amoeba lysate generated by 3 consecutive freeze-thaw cycles. Following 72 h of incubation, 30 µl of CellTiter Glo reagent (CTG; Promega) was added to each well. The luminescence was measured with a Promega GloMax-Multi+ plate reader at 2, 4, and 8 h after CTG addition. […] The B-score, representing a plate-based statistical approach for correcting row, column, and edge effects, was also calculated for each compound in the library (75).
`[N-]=[N+]=CC(=O)OC[C@H](N)C(=O)O` was tested, and the B-score was 4.05.
Work on `CC(=O)O[C@H]1C[C@H](O[C@H]2[C@@H](O)C[C@H](O[C@H]3[C@@H](O)C[C@H](O[C@H]4CC[C@@]5(C)[C@H](CC[C@@H]6[C@@H]5C[C@@H](O)[C@]5(C)[C@@H](C7=CC(=O)OC7)CC[C@]65O)C4)O[C@@H]3C)O[C@@H]2C)O[C@H](C)[C@H]1O[C@@H]1O[C@H](CO)[C@@H](O)[C@H](O)[C@H]1O` yielded a B-score of 0.168.
In the case of `CC(C)C[C@H](CN)CC(=O)O`, the B-score is reported as 1.41.
In the case of `CN1C[C@H](CNC(=O)OCc2ccccc2)C[C@@H]2c3cccc4c3c(cn4C)C[C@H]21`, the B-score is reported as -0.657.
Molecule `O=C1C[C@@H]2OCC=C3CN4CC[C@]56c7ccccc7N1[C@H]5[C@H]2[C@H]3C[C@H]46` has a B-score of 0.0173.
